Test results: PubChem BioAssay (EPA / NIEHS)
Values joined by “and” are separate entries in the source; they are usually repeats but may differ in a detail not shown here. Identical values can stand only once. Records with an inconclusive call do not appear. A structure can be active in one record and inactive in another. Active and inactive are the calls of the source. Rule for the calls: active = hit-call score of the fitted dose curve at least 0.9, where 1 is the maximum; inconclusive = response in the unintended direction; inactive = score below 0.9.

Experiments:
[1] = biological target: chicken Estrogen Receptor (ERa), ESR1 (gene 396099) (UniProt P06212); test: ATG_chERa_XSP2: Attagene TRANS-FACTORIAL Multi-Species (XSP2) HepG2 Assay for chicken Estrogen Receptor (ERa) (AID 2283817);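 note: actives raise reporter signal above DMSO so AC50 reflects ER activation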
Summary of the method: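 Reporter mRNA induction read by RT-PCR, fluorescent labelling and capillary electrophoresis after 24 h exposure; positive-direction fit against DMSO baseline. HepG2 cells transfected with multiplexed GAL4-UAS units including chicken ERa chimera; medium contained 3 nM 6-alpha-fluorotestosterone plus 1.5 nM norgestrel.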

[2] = test system: zebrafish Estrogen Receptor (ER2a), gene 317734; test: ATG_zfER2a_XSP2: Attagene TRANS-FACTORIAL Multi-Species (XSP2) HepG2 Assay for zebrafish Estrogen Receptor (ER2a) (AID 2283818);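 note: hits raise reporter mRNA so AC50 reflects activation of zebrafish ER2a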
Summary of the method: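 Multiplexed trans-reporter readout: RT-PCR then capillary electrophoresis of reporter transcripts after 24 h compound treatment. Human HepG2 carries transfected zebrafish ER2a-Gal4 chimera; 3 nM 6-alpha-fluorotestosterone plus 1.5 nM norgestrel present. Induction scored against DMSO.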

[3] = test system: frog Estrogen Receptor (ER), gene 398734; test: ATG_frER1_XSP2: Attagene TRANS-FACTORIAL Multi-Species (XSP2) HepG2 Assay for frog Estrogen Receptor (ER) (AID 2283821);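 note: hits raise reporter mRNA above DMSO baseline so potency means agonist or activator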
Summary of the method: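 HepG2 cells transiently transfected with multiplexed GAL4-UAS reporter units expressing chimeric NR-Gal4 proteins (TRANS format) were dosed for 24 h. Reporter mRNA was quantified by RT-PCR, FAM primer extension, HpaI digestion and capillary electrophoresis; gain of signal relative to DMSO.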

[4] = ATG_M_19_XSP2: Attagene TRANS-FACTORIAL Multi-Species (XSP2) HepG2 Assay for M32 Transcription Factor (Internal Marker) (AID 2283822)
Summary of the method: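 Internal background marker in a multi-species nuclear receptor TRANS panel: transfected HepG2 cells exposed 24 h, with 3 nM 6-alpha-fluorotestosterone and 1.5 nM norgestrel present. Readout is RT-PCR of reporter transcripts resolved by capillary electrophoresis, gain-of-signal versus DMSO.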

[5] = test system: zebrafish Androgen Receptor (AR), gene 100005148; test: ATG_zfAR_XSP2: Attagene TRANS-FACTORIAL Multi-Species (XSP2) HepG2 Assay for zebrafish Androgen Receptor (AR) (AID 2283825);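 note: hits raise reporter mRNA above DMSO so AC50 reflects agonist-type gain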
Summary of the method: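 After 24 h compound exposure in medium with 3 nM 6-alpha-fluorotestosterone plus 1.5 nM norgestrel, HepG2 cells carrying zebrafish AR–GAL4 reporter constructs were assessed for reporter mRNA gain by RT-PCR and capillary electrophoresis.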

[6] = ATG_M_32_XSP2: Attagene TRANS-FACTORIAL Multi-Species (XSP2) HepG2 Assay for M19 Transcription Factor (Internal Marker) (AID 2283826)
Summary of the method: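 HepG2 cells transiently transfected with GAL4-UAS reporter units; XSP2 panel included 3 nM 6-alpha-fluorotestosterone and 1.5 nM norgestrel for androgen receptor stimulation. Reporter mRNA read 24 h post-dosing by RT-PCR/capillary electrophoresis; fitted upward versus DMSO.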

[7] = test system: frog Estrogen Receptor (ER2), gene 100174814; test: ATG_frER2_XSP2: Attagene TRANS-FACTORIAL Multi-Species (XSP2) HepG2 Assay for frog Estrogen Receptor (ER2) (AID 2283828)
Summary of the method: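 Read-out: reporter transcript levels by RT-PCR with 6-FAM primer extension, HpaI digestion and capillary electrophoresis, scored as induction over DMSO control. Transfected HepG2 carrying Xenopus ER2–GAL4 chimera; compounds incubated 24 h.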

[8] = biological target: Peroxisome proliferator-activated receptor gamma (Homo sapiens) (UniProt P37231); test: ATG_hPPARg_XSP2: Attagene TRANS-FACTORIAL Multi-Species (XSP2) HepG2 Assay for human Peroxisome Proliferator-activated Receptor gamma (PPARg) (AID 2283829);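 note: actives raise reporter mRNA above DMSO so AC50 reflects PPARg activation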
Summary of the method: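 HepG2 cells transiently transfected with GAL4-UAS reporter units driven by chimeric NR-Gal4 proteins; androgen receptor stimulated with 3 nM 6-alpha-fluorotestosterone and 1.5 nM norgestrel. After 24 h, reporter mRNA quantified by RT-PCR and capillary electrophoresis versus DMSO.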

[9] = biological target: mouse Peroxisome Proliferator-activated Receptor gamma (PPARg), Pparg (gene 19016) (UniProt P37238); test: ATG_mPPARg_XSP2: Attagene TRANS-FACTORIAL Multi-Species (XSP2) HepG2 Assay for mouse Peroxisome Proliferator-activated Receptor gamma (PPARg) (AID 2283830);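 note: hits are gains in reporter mRNA above DMSO so AC50 marks activation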
Summary of the method: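 Multiplexed TRANS reporter readout: after 24 h chemical exposure of transfected HepG2 cells (with 3 nM 6-alpha-fluorotestosterone, 1.5 nM norgestrel present), RNA reverse-transcribed, amplified, 6-FAM-labelled and resolved by capillary electrophoresis; mouse PPARg-Gal4 induction scored against DMSO.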

[10] = test system: chicken Androgen Receptor (AR), gene 422165; test: ATG_chAR_XSP2: Attagene TRANS-FACTORIAL Multi-Species (XSP2) HepG2 Assay for chicken Androgen Receptor (AR) (AID 2283819);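 note: hits raise reporter mRNA above DMSO so potency is for activation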
Protocol: ATG_XSP2_multi-species_TRANS is a cell-based, multiplexed assay created by modifying the existing Attagene TRANS-FACTORIAL system to include a panel of nuclear receptors from some or all the following species: human (Homo sapiens), mouse (Mus musculus), frog (Xenopus laevis), zebrafish (Danio rerio), chicken (Gallus gallus), and turtle (Chrysemys picta). The ECOTOX-FACTORIAL format uses HepG2, a human liver cell line, with measurements taken at 24 hours after chemical dosing in a 24-well plate. Xsp2 included 3 nM 6-alpha-fluorotestosterone and 1.5 nM norgestrel to stimulate the androgen receptor.ATG_chAR_XSP2 is one of 29 assay components measured or calculated from the ATG_XSP2_multi-species_TRANS assay. It is designed to make measurements of mRNA induction, a form of inducible reporter, as detected with fluorescence intensity signals by Reverse transcription polymerase chain reaction (RT-PCR) and Capillary electrophoresis technology.The assay endpoint ATG_chAR_XSP2 was analyzed in the positive analysis fitting direction relative to DMSO as the negative control and baseline of activity. […] Furthermore, this assay endpoint can be referred to as a primary readout, because this assay has produced multiple assay endpoints where this one serves a reporter gene function. […]

Measured: AC50

Peroxisome proliferator-activated receptor gamma (Homo sapiens), sequence (P37231 whole entry, looked up, the tested form may be a part): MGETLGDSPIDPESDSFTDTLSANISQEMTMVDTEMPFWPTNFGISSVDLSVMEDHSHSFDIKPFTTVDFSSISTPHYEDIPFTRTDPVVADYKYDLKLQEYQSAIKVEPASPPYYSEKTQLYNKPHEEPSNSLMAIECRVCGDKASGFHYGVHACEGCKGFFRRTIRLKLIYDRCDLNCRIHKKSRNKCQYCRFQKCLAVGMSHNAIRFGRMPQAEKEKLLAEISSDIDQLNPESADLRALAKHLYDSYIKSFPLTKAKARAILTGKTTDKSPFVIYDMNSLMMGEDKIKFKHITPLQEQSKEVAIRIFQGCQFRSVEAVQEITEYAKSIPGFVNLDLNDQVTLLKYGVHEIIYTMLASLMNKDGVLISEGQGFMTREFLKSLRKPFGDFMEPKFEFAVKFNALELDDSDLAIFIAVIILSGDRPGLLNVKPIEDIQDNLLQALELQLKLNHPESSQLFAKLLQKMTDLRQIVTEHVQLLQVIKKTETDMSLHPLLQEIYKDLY
chicken Estrogen Receptor (ERa), ESR1 (gene 396099), sequence (P06212 whole entry, looked up, the tested form may be a part): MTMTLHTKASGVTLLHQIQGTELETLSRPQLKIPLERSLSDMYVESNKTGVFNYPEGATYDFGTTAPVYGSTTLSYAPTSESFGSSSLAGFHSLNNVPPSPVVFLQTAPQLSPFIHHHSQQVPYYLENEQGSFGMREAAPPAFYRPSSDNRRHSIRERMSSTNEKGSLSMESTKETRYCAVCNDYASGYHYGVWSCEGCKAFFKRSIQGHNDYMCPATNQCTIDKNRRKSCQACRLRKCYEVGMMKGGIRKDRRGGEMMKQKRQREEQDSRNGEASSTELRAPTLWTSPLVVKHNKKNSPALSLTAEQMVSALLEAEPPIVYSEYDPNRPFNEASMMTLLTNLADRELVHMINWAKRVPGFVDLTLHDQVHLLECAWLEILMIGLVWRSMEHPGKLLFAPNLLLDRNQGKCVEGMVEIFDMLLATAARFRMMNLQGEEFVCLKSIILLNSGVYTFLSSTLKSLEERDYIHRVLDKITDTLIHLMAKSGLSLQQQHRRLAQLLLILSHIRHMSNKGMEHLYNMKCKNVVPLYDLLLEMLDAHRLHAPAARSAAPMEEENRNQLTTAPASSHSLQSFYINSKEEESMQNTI
mouse Peroxisome Proliferator-activated Receptor gamma (PPARg), Pparg (gene 19016), sequence (P37238 whole entry, looked up, the tested form may be a part): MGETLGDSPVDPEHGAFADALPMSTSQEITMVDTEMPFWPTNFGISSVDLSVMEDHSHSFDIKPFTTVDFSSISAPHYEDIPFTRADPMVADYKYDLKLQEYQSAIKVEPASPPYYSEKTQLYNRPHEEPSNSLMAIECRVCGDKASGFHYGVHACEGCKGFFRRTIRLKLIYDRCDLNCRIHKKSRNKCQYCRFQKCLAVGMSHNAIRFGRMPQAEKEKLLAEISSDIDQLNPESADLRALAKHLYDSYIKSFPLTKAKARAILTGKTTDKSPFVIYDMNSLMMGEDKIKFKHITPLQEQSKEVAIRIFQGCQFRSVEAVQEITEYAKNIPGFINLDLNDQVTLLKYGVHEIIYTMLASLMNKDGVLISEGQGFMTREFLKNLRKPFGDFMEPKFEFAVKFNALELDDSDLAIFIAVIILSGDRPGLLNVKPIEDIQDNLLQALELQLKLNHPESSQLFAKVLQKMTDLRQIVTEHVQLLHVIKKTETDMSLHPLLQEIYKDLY

CC(C)NC(=O)N1CC(=O)N(c2cc(Cl)cc(Cl)c2)C1=O
active: [8] 33.2 µM | [9] 40.6 µM
inactive: [1] | [2] | [3] | [4] | [5] | [6] | [7]

Cc1c(COC(=O)[C@@H]2[C@H](/C=C(\Cl)C(F)(F)F)C2(C)C)cccc1-c1ccccc1
active: [1] 30.5 µM | [3] 49.3 µM | [7] 100 µM
inactive: [2] | [4] | [5] | [8] | [9]

COP(=S)(OC)Oc1ccc([N+](=O)[O-])c(C)c1
active: [1] 38.3 µM | [2] 44.9 µM | [3] 50.4 µM | [7] 85.1 µM | [8] 55.8 µM | [9] 31.3 µM

CCN(CC)C(=O)C(C)Oc1cccc2ccccc12 (centres undefined)
inactive: [2] | [3] | [6]
active: [1] 7.35 µM | [7] 25.5 µM | [8] 39.8 µM | [9] 42.6 µM

C=C(C)CN(CC)c1c([N+](=O)[O-])cc(C(F)(F)F)cc1[N+](=O)[O-]
inactive: [2]
active: [1] 11 µM and 28.2 µM | [3] 6.84 µM and 32.4 µM | [7] 10.5 µM and 7.61 µM | [8] 41 µM and 23 µM | [9] 43.7 µM and 52.8 µM

COP(=S)(OC)SCn1nnc2ccccc2c1=O
active: [1] 21.7 µM | [3] 29.1 µM and 5.67 µM | [8] 93.7 µM and 23.2 µM | [9] 51.6 µM and 32.6 µM
inactive: [1] | [2] | [7]

CC1(C)C(C=C(Cl)Cl)C1C(=O)OC(C#N)c1cccc(Oc2ccccc2)c1 (centres undefined)
inactive: [2] | [6]
active: [1] 22.8 µM | [3] 21.1 µM | [7] 63.6 µM | [8] 14.2 µM | [9] 27.8 µM

CSC(=O)c1c(C(F)F)nc(C(F)(F)F)c(C(=O)SC)c1CC(C)C
active: [7] 5.69 µM | [8] 6.53 µM | [9] 5.52 µM
inactive: [1] | [2] | [10] | [3] | [4] | [6]

CC1(C)CCC(=Cc2ccc(Cl)cc2)C1(O)Cn1cncn1 (centres undefined)
active: [1] 27.6 µM | [7] 63 µM
inactive: [2] | [3] | [4] | [6] | [8] | [9]

N#Cc1c[nH]cc1-c1cccc2c1OC(F)(F)O2
active: [1] 1.68 µM and 2.04 µM | [2] 25.8 µM and 2.71 µM | [3] 4.14 µM | [7] 1.22 µM and 859 nM | [8] 14 µM and 21.7 µM | [9] 27.2 µM
inactive: [3]
